# Measured values published in the supplement of paper PMC3334620.
# The full ranking holds about 33,000 sequences; the median of “E-score (-0.5 to 0.5)” is about -0.043, and the highest 2% start at about 0.37. For the sample, the highest values were picked, then their nearest neighbours and some sequences at random.
# Molecular target: T1, Upc2 (UniProt Q12151)
# T1 sequence: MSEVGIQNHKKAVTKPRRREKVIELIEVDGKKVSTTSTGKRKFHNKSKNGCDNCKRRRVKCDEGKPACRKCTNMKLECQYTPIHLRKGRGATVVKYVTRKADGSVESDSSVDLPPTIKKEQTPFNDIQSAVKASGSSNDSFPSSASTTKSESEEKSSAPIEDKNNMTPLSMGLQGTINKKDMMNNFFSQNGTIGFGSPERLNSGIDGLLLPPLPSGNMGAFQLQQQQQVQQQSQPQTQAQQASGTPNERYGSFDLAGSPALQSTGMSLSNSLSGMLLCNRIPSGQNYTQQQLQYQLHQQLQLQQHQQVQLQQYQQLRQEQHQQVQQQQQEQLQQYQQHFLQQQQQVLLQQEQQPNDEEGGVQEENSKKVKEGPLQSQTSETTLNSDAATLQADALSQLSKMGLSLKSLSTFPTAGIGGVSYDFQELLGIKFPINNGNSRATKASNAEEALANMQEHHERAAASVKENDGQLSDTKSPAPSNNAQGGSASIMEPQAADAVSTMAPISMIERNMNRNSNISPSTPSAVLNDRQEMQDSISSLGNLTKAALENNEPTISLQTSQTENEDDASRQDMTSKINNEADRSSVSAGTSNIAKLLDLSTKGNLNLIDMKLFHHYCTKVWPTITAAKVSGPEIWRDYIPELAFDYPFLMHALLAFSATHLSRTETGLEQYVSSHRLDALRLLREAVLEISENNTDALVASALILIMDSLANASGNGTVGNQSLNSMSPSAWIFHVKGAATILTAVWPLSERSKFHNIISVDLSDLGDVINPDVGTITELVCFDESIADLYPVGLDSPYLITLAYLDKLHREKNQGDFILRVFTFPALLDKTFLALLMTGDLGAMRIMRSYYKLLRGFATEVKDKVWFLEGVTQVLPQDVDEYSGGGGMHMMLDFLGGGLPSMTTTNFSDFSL
# Assay: PBM E-score (8-mer binding enrichment) (E-score (-0.5 to 0.5)); higher = stronger / more preferred TF binding
# Settings: protein concentration: 200 nM; construct: GST-full length
# Description: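 Universal 'all 10-mer' protein binding microarrays (Agilent AMADID 015681) probed with GST-tagged S. cerevisiae TFs (full-length or DBD) made by in vitro transcription/translation (PURExpress), about 100-200 nM. Bound TF was detected with fluorescent anti-GST. Each ungapped 8-mer (which stands for itself and its reverse complement) is scored by the PBM enrichment score (E-score), a modified Wilcoxon-Mann-Whitney statistic from -0.5 to +0.5, computed with the Universal PBM Analysis Suite. Scale: above 0.35 generally sequence-specific binding.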
row,Sequence,PBM E-score
1,AACGAGGA,0.428
2,CGTTTACC,0.449
3,AGCTTTAC,0.192
4,GAGTCAAA,-0.229
5,AGTACCAC,-0.0837
6,AAACGGAG,0.34
7,CCACCGAA,-0.00574
8,AGGCCGTA,0.355
9,TCGTTCAA,0.459
10,CGGTATAA,0.267
11,GGGTATAA,-0.0582
12,GCTAAACC,0.03
13,AAGACTTG,-0.00965
14,CCTTCGTA,0.441
15,AGATGAAT,-0.206
16,CACGAAGG,0.00451
17,CCTTGCAA,-0.115
18,CCTCATAG,-0.226
19,ACCGCCAG,-0.0637
20,TCGAGAGA,0.0401
21,ACGAGGCC,0.381
22,CATGAGGC,-0.218
23,AGATAAGA,0.0794
24,GACGTTTA,0.366
25,AAGTCGTC,0.121

row,Sequence,PBM E-score
1,AATAACGT,0.133
2,AGTATACA,0.149
3,CTTTAAAG,-0.114
4,ATAGTACG,0.221
5,ATACGGTA,0.406
6,GAATACGA,0.439
7,AGGTGAAT,-0.0674
8,AAGTATAT,0.104
9,CCGAGTAC,0.196
10,CCTATACA,0.151
11,TCATCAGA,-0.187
12,AGACGGCC,-0.222
13,AGAATAGC,-0.229
14,ATAGTACC,-0.084
15,ACCCTGGC,-0.206
16,ACTACCAG,-0.0238
17,AAGCTGCG,-0.0191
18,GAGTCGCA,0.0248
19,CACGATAA,0.074
20,ACTTACGA,0.382
21,GGTTCGGA,-0.168
22,CAACGCTG,-0.0985
23,CGGATACC,0.0516
24,CGGGATAC,0.18
25,AGTATAAG,0.261

row,Sequence,PBM E-score
1,ACGAGCGC,0.347
2,GCCTATAC,0.276
3,GCGAATTA,0.179
4,AAGCGGCT,-0.0364
5,GATCACGA,-0.00109
6,ACAACGAC,0.258
7,CGCTCAGA,0.121
8,ACATCGTG,-0.0454
9,GGTCTGCA,-0.156
10,TCGTTAAA,0.466
11,AATTCGTG,-0.0513
12,AACCGTAA,0.233
13,AACGATGT,0.388
14,AGTTCCAG,-0.188
15,ACTGCGCC,-0.147
16,CTTACGAC,0.406
17,CCGAAAAA,0.0605
18,CGCGTTTC,0.0838
19,CACTGAGA,-0.0162
20,GTTAGCCA,-0.0759
21,CCTGCGCG,-0.0152
22,ATCTGAAG,-0.202
23,AACCGAGC,0.325
24,TAATACCA,-0.0667
25,ACGACTCT,0.319

row,Sequence,PBM E-score
1,CTAAATTC,0.0497
2,CCTTACAA,-0.227
3,GTTTACTA,0.224
4,ACGTTCCC,0.0935
5,CGCGTATC,0.253
6,GGCGTTGA,-0.0389
7,AAGGTTAT,-0.0588
8,GCCTGCCA,-0.317
9,CGCATACG,0.439
10,ATCGTTAA,0.435
11,ATGTACGG,0.373
12,ACTTACGC,-0.0998
13,ACGTTTCA,0.116
14,ACGTAAGA,0.146
15,AGGGTGAC,-0.128
16,CCTCGTCG,0.195
17,AGACCCCA,-0.148
18,CGTTCAGC,0.396
19,CCCGTAAA,0.381
20,AACGACAA,0.402
21,GCGGTACA,-0.0545
22,GTACGAAA,0.442
23,GGTCTGAA,0.0866
24,GGACGAAC,0.0508
25,AAACGGGC,0.395

row,Sequence,PBM E-score
1,ATCCCGTG,0.0975
2,CAGGTACA,-0.226
3,ACGTAAAG,0.308
4,AACGAACG,0.419
5,CGGCCGTC,-0.0655
6,GCGTACAA,0.324
7,CAGTACGA,0.411
8,AACGAGAC,0.437
9,GAACGGGA,0.238
10,GGAACGCA,0.174
11,GAGTAGGC,-0.18
12,ACTCGTGC,0.0738
13,GCAGTGGA,-0.123
14,CGCATACC,0.212
15,AGTGAACT,-0.117
16,ACGAGGCT,0.406
17,GGATGGCA,0.0444
18,GGCAACAA,0.0296
19,CGTAAATA,0.34
20,ACGGGCTC,0.128
21,AACGAACT,0.371
22,GCTACGAC,0.379
23,AGCGTGGA,-0.0828
24,GGGTTTAC,0.144
25,ATACGGGC,0.426

row,Sequence,PBM E-score
1,GTAACGAC,0.326
2,GCGAGGCC,0.2
3,ATTTTCCG,0.139
4,AGCCGAAG,-0.185
5,GCCGTGCA,-0.291
6,ACCCCTGC,-0.412
7,ACGAGTAG,0.368
8,AGCGCTTG,-0.188
9,CCTGTACG,0.436
10,CAAGGTGG,-0.0983
11,AAATCTAA,-0.16
12,CTTACGCC,0.0225
13,ATGCCAAC,0.0593
14,TAACGAGA,0.391
15,GTTAACGA,0.442
16,AACGACAT,0.432
17,AATGAGTC,-0.0524
18,TACGAACA,0.452
19,GCCAACGC,-0.0104
20,AAATCGTG,0.0785
21,AGCGAGCT,0.225
22,AGTATGAA,0.00208
23,CAACGAGC,0.286
24,ACTCTGGG,-0.181
25,AGAGGGTG,-0.171

row,Sequence,PBM E-score
1,GCGAACAA,0.139
2,CGTACCTC,0.361
3,ATGGCTCA,-0.1
4,CATAATCC,-0.0711
5,ACAGCGGT,-0.15
6,ACGAGGTG,0.367
7,GCCACATA,-0.153
8,ATGGTATC,0.15
9,CGCAGTAG,-0.0605
10,ATTCTAAA,0.155
11,CTCGTACA,0.489
12,GAGCTTGC,-0.231
13,CCGTATCG,0.319
14,AAAAACGT,0.0237
15,GGATACTA,-0.183
16,ATGTCCTA,0.0227
17,GCTAACAC,-0.0792
18,CGTATGAA,0.405
19,ATTGGATG,0.03
20,ACACCGTA,0.321
21,TGAACGAA,0.458
22,AGCAAGCT,-0.253
23,AACCTGCT,-0.0408
